# Test results taken from PubChem BioAssay (NCATS).
# Unmarked numbers belong to inactive results. Results filed as inconclusive are left out. Entries that show only a call come without a potency. The source made the active and inactive calls. Unless noted, the call rests on the fitted dose curve; in most records, active means well fitted curve in the direction sought with a large enough effect; inconclusive means small, poorly fitted or top-dose-only effect, or another doubt; inactive means no such curve, though single readings can be large; an effect the other way counts as inactive or inconclusive.
# Key:
# [1] = molecular target: Luciferin 4-monooxygenase (Photinus pyralis) (UniProt P08659); assay: Biochemical firefly luciferase enzyme assay for NPC (AID 624030);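 further: purified P. pyralis luciferase at 10 nM with luciferin and ATP substrate; nearly all actives have a fitted effect of over 70% in size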
# Procedure, shortened: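 Counter-screen for direct inhibition of the luciferase enzyme by approved-drug library compounds, run at 10 nM enzyme in 50 mM Tris acetate (final). Luminescence was read within 5 min of enzyme-buffer addition and normalized to PTC124 versus DMSO (0%).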
# [2] = S16 Schwann cell PMP22 intronic element firefly luciferase assay (AID 624032); further: nearly all actives have a fitted effect of over 30% in size
# Procedure, shortened: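 Rat S16 Schwann cells stably carrying a PMP22 intronic element-driven Fluc reporter were seeded overnight, then exposed to compounds for 24 h at 37 °C. Luminescence was normalized to PTC124 (positive control) and DMSO (0% activity).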
# [3] = S16 Schwann cell viability assay (CellTiter-Glo assay) (AID 624031);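 further: native untransfected S16 rat Schwann cells; cellular ATP luminescence as a viability measure; nearly all actives have a fitted effect of over 70% in size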
# Procedure, shortened: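 Following overnight culture in 10% FBS DMEM, parental S16 rat Schwann cells are dosed for 24 h at 37 °C. Viability is read as CellTiter-Glo luminescence and expressed as % activity relative to DMSO (0%) and no-cell wells.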
# [4] = S16 Schwann cell PMP22 intronic element beta-lactamase assay (AID 624044; calls by dose curve; further: nearly all actives have a fitted effect of over 15% in size); conditions: S16 rat Schwann cells, PMP22 element beta-lactamase FRET, 24 h; ratio activity, negative = inhibition: at 38.3 µM (top of the series) unless noted
# Procedure, shortened: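 Beta-lactamase reporter under a PMP22 intronic regulatory element in stable S16 rat Schwann cells; 24 h compound exposure. 460 nm blue signal normalized between DMSO (0%) and potassium clavulanate, with 535 nm FRET tracking viability; curves classed by r2 and response.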
# [5] = qHTS assay for small molecule activators of the nuclear factor-kappa B (NF-kB) signaling pathway (AID 651749; active means well fitted activation curve with a large enough effect in the signal ratio; the % refers to the signal ratio); conditions: NF-kB-bla ME-180 cells, beta-lactamase FRET ratio, 16 h; stronger effect = higher value
# Procedure, shortened: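 Beta-lactamase reporter expression, controlled by NF-kB response elements in ME-180 cells, was quantified fluorometrically via FRET disruption; cells at 2,000/well had been incubated with 23 nL test compound for 16 hr.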
# [6] = qHTS assay for small molecule disruptors of the mitochondrial membrane potential - 1 hr assay (AID 651754; calls by dose curve; further: nearly all actives have a fitted effect of over 35% in size)
# Procedure, shortened: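 In this qHTS format, a 1 hr compound treatment of HepG2 cells precedes Mito-MPS staining, and membrane potential is judged from aggregate (red) against monomer (green) fluorescence intensity.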
# [7] = qHTS assay for small molecule disruptors of the mitochondrial membrane potential - 5 hr assay (AID 651755; calls by dose curve; further: nearly all actives have a fitted effect of over 40% in size)
# Procedure, shortened: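 Seed HepG2 overnight, add compound, incubate 5 hr at 37C and 5% CO2, stain 30 min with Mito-MPS, then measure monomer (490/535 nm) and aggregate (540/590 nm) fluorescence.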
# [8] = molecular target: Tumor necrosis factor (Homo sapiens) (UniProt P01375); assay: qHTS assay to identify small molecules that stimulate Tumor Necrosis Factor-alpha (TNF-alpha) secretion (AID 651757; active means well fitted curve in the direction sought with a large enough effect in the signal ratio; the % refers to the signal ratio)
# Procedure, shortened: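 Using 3000 THP-1 cells per well, compounds and controls were applied for 17 hrs at 37 C. Detection followed with two labeled anti-TNF-alpha antibodies (cryptate donor, XL665 acceptor) for 3 hr at room temperature, measured by TR-FRET.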
# [9] = molecular target: Peroxisome proliferator-activated receptor alpha (Homo sapiens) (UniProt Q07869); assay: qHTS assay for small molecule agonists of the peroxisome proliferator-activated receptor alpha (PPARalpha) signaling pathway (AID 651778); conditions: PathHunter PPARalpha complementation, chemiluminescence, 6 h; stronger effect = higher value
# Procedure, shortened: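 Cells plated at 2,000/well and held overnight at 37 C, 5% CO2, then compound added by pin tool for 6 hr; after PathHunter detection reagent and 60 min at room temperature, chemiluminescence from enzyme complementation was read.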
# [10] = molecular target: Nuclear receptor ROR-gamma (Homo sapiens) (UniProt P51449); assay: qHTS assay for small molecule antagonists of the retinoid-related orphan receptor gamma (ROR-gamma) signaling pathway (AID 651802); further: nearly all actives have a fitted effect of over 60% in size; further: potency means the concentration at half of the fitted maximal effect
# Procedure, shortened: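 Doxycycline-induced reporter activity in engineered CHO cells (TET-inducible ROR, RORE-LUC) was measured by luminescence after 16hr compound exposure at 37C.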
# [11] = qHTS assay for environmental chemicals that activate the Aryl hydrocarbon Receptor (AhR) signaling pathway (AID 651777); conditions: 1A2-DRE human hepatoma cells, luciferase, 24 h; activation: stronger effect = higher value; further: nearly all actives have a fitted effect of over 15% in size
# Procedure, shortened: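 Concentration–response screening used 1,200 1A2-DRE cells per well, 24 hr compound exposure (37 C, 5% CO2), and One-Glo luminescence as the AhR-driven CYP1A2 reporter signal.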
# [12] = qHTS assay for small molecule agonists of the antioxidant response element (ARE) signaling pathway (AID 651741; active means well fitted activation curve with a large enough effect in the signal ratio; the % refers to the signal ratio; further: potency means the concentration at half of the fitted maximal effect)
# Procedure, shortened: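 Beta-lactamase reporter expression driven by the antioxidant response element in HepG2 cells was detected by fluorescence with LiveBLAzer B/G FRET substrate (2 h, room temperature) following 16 h compound treatment at 37 C.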
# Sequence of Peroxisome proliferator-activated receptor alpha (Homo sapiens) (Q07869 whole entry, looked up): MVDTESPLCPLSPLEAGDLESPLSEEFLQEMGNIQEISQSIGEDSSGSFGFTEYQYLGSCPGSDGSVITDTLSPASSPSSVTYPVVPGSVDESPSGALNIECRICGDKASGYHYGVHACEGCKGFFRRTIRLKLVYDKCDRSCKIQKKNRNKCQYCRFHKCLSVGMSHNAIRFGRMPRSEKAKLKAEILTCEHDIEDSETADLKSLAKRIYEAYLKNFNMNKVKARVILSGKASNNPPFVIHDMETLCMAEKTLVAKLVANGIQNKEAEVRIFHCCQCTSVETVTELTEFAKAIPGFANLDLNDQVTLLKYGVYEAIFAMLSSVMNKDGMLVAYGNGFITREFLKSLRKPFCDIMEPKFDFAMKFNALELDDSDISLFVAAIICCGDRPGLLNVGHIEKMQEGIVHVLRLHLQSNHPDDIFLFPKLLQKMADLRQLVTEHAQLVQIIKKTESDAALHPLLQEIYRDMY
# Sequence of Tumor necrosis factor (Homo sapiens) (P01375 whole entry, looked up): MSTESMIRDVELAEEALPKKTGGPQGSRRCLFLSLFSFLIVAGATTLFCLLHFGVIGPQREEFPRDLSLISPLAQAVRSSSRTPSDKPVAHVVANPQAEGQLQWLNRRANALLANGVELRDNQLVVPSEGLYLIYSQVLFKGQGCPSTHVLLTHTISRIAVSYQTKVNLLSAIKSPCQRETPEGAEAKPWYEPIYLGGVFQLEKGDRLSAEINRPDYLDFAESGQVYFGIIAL
# Sequence of Luciferin 4-monooxygenase (Photinus pyralis) (P08659 whole entry, looked up): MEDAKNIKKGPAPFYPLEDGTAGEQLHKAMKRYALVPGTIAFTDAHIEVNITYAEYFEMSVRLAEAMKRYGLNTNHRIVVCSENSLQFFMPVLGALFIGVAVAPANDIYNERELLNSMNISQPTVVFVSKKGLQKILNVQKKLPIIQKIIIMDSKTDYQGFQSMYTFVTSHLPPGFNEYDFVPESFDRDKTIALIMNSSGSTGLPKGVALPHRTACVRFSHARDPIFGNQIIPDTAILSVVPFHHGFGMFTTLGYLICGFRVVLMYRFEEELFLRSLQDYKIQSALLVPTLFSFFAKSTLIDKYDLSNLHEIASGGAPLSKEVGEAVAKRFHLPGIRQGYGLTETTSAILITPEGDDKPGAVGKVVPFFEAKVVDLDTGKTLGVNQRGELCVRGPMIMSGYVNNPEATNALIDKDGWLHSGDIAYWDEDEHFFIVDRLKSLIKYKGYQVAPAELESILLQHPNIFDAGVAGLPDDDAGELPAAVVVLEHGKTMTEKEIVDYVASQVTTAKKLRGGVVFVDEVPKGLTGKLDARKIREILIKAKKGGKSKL
# Sequence of Nuclear receptor ROR-gamma (Homo sapiens) (P51449 whole entry, looked up): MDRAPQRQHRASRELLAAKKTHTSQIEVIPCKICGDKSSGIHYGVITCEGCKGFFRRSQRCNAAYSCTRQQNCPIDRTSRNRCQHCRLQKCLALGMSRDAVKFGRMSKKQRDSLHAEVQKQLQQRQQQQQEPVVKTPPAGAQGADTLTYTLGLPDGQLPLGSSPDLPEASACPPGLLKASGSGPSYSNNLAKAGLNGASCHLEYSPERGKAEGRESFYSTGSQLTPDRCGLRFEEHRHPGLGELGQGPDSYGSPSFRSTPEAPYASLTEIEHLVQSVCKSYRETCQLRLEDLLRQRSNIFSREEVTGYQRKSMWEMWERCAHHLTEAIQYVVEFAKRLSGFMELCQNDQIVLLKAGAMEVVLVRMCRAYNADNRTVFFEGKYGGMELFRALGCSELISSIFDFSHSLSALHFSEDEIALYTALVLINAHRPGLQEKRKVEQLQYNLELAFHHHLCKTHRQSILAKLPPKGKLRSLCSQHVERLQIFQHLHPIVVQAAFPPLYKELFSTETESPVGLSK
structure (smiles),measurement,setting,value
Nc1nc(=O)n([C@@H]2CS[C@H](CO)O2)cc1F,Potency,[1],inactive
same,Potency,[2],inactive
O=c1[nH]c(=O)n([C@H]2C[C@H](O)[C@@H](CO)O2)cc1/C=C/Br,Potency,[1],inactive
same,Potency,[3],inactive
same,"ratio activity, negative = inhibition",[4],-1.39%
c1ccc(-n2cnnn2)cc1,Potency,[1],inactive
same,Potency,[2],inactive
CCOC(=O)c1cc(-c2ccccc2)nc2ccc(C)cc12,Potency,[1],inactive
same,Potency,[3],inactive
same,"ratio activity, negative = inhibition",[4],4.28%
NC(N)=O,Potency,[1],inactive
same,Potency,[3],inactive
same,Potency,[2],inactive
same,activation,[5],1.05%
same,Potency,[6],inactive
same,Potency,[7],inactive
same,Potency,[8],inactive
same,max response,[9],-1.08%
same,Potency,[10],inactive
CC(C)CCCCCCc1ccc(O)cc1,Potency,[1],inactive
same,Potency,[3],inactive
same,Potency,[2],inactive
same,"ratio activity, negative = inhibition",[4],-8.37%
same,activation,[11],0.323%
CCCOC(=O)c1ccccc1O,Potency,[1],inactive
same,Potency,[3],inactive
same,"ratio activity, negative = inhibition",[4],5.82%
Cn1cc(NC(=O)c2cc(NC(=O)c3cc(NC=O)cn3C)cn2C)cc1C(=O)NCCC(=N)N,Potency,[1],inactive
same,Potency,[3],inactive
same,"ratio activity, negative = inhibition",[4],5.48%
Nc1nccs1,Potency,[1],inactive
same,Potency,[3],inactive
same,Potency,[2],inactive
same,Potency,[12],inactive
same,activation,[5],0.221%
same,Potency,[8],inactive
same,activation,[11],1.04%
same,max response,[9],-4.35%
same,Potency,[10],inactive
CC(C)(C)CC(C)(C)c1ccc(OCCO)cc1,Potency,[1],inactive
same,Potency,[3],inactive
same,"ratio activity, negative = inhibition",[4],-12.4%
same,Potency,[12],37.6 µM (active)
same,activation,[5],0.716%
same,Potency,[6],inactive
same,Potency,[8],inactive
same,activation,[11],2.97%
same,max response,[9],20.4%
same,Potency,[10],42.2 µM (active)
C#C[C@]1(O)CC[C@@H]2[C@H]3CCC4=CC(=O)CC[C@H]4[C@H]3C(=C)C[C@@]21CC,Potency,[1],inactive
same,Potency,[3],inactive
same,"ratio activity, negative = inhibition",[4],-9.17% (active)
F[Si-2](F)(F)(F)(F)F,Potency,[1],inactive
same,Potency,[3],inactive
same,"ratio activity, negative = inhibition",[4],7.11%
CSc1nc2cc(Oc3cccc(Cl)c3Cl)c(Cl)cc2[nH]1,Potency,[1],inactive
same,Potency,[3],inactive
same,"ratio activity, negative = inhibition",[4],-0.19%
Cn1c(O)c(N=NC(N)=S)c2ccccc21,Potency,[1],inactive
same,Potency,[2],inactive
